What all share (test): NCI-60 one-dose screen, 48 h (100 = growth as untreated, 0 = no growth, -100 = all killed)
What all share (conditions): 10 µM unless noted

The test system of experiment [1] is SR leukemia.
Experiment [2] has as its system RPMI-8226 leukemia.
Experiment [3] concerns OVCAR-8 ovarian.
The subject of experiment [4] is OVCAR-5 ovarian.
Experiment [5] concerns SK-OV-3 ovarian.
For experiment [6], the system named is IGROV1 ovarian.
For experiment [7], the system named is HS 578T breast.
Experiment [8] concerns OVCAR-4 ovarian.
Experiment [9] relates to OVCAR-3 ovarian.
Experiment [10] deals with NCI/ADR-RES ovarian.

Consider 26 compounds from PubChem BioAssay (NCI).

About 83,000 compounds went through this panel and 20% of them were active in at least one assay; those are over-represented in the sample as a whole.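 Treatment: one concentration, 48 hours, 96-well format. Scoring: percent growth, with anything below 10 considered active.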 Unmarked numbers belong to inactive results. Activity calls are given as the source filed them.

Regarding `CCN(CC)CCN1CNC(=S)NC1`, the growth in [1] was 96.4%; in experiment [2], 99.2%; in experiment [3] it was 112%; in [4] it was 107%; in experiment [5], 108%; in experiment [6], 113%. Further, the growth in [7] was 105%.

Turning to `Cc1ccc(C)c2c1CCC2=O`, the growth in experiment [1] was 132%; in experiment [3], 104%; in [4], 95.8%; in experiment [8] it was 105%; in [5], 121%; in experiment [6] it was 117%. Besides, the results for the growth in experiment [9], in [7] and in experiment [10] were 96.7%, 92.6% and 101%, respectively.

`CC(=O)NNC(=S)/N=C\C(C(=O)c1ccccc1)=C(/O)c1ccccc1`: the growth in experiment [1] was 102%; in [3] it was 102%; in experiment [4] it was 97.2%; in [8], 114%; in [5], 91.8%; in [6], 95%. The growth was 109% in experiment [9], 106% in [7] and 99% in [10].

Regarding `COC1(OC)C2(Cl)C(Cl)=C(Cl)C1(Cl)C1COCC12` (stereo unspecified), the growth is 89.9% in experiment [1]; 106% in experiment [2]; 93.9% in experiment [3]; 97.7% in experiment [8]; 96% in experiment [5]; 113% in [6]. The growth was 110% in [9], 87.4% in experiment [7] and 110% in experiment [10].

Regarding `CCCCCC/C=C\CCCCCCCCCc1cc(O)cc(OC)c1O`, the growth in [1] is 0.217% (active); in experiment [2], -7.09% (active); in experiment [3], -26.1% (active); in experiment [8], -19.5% (active); in [5], 6.17% (active); in experiment [9] it was 13.6%. Also, the growth in experiment [7] was 44.9%; in experiment [10], -5.84% (active).

Turning to `CC(=O)Nc1ccc(C(=O)c2ccc(S(=O)(=O)Nc3ccccc3)cc2)cc1`, the growth in experiment [1] was 105%; in experiment [2], 68.1%; in [3], 84%; in [8], 95.5%; in experiment [5] it was 104%; in experiment [9], 105%. The growth in experiment [7] is 127%; in experiment [10], 30.6%.

As to `OCCOc1ccc(-c2cc(-c3ccccn3)nc(-c3ccccn3)c2)cc1`, the growth in [1] is 5.14% (active); in experiment [2], 2.3% (active); in experiment [4] it was -36.4% (active); in [8], 5.18% (active); in [5] it was 18.5%; in experiment [6] it was -17.6% (active). In addition, the growth is -32.7% (active) in experiment [9] and -57% (active) in experiment [10].

As for `OC(CCN1CCCCC1)(c1ccccc1)c1ccccc1`, the growth is 104% in [1]; 100% in [2]; 99% in [3]; 99.8% in [8]; 112% in experiment [5]; 106% in [6]. For the same compound, the growth in experiment [9] was 112%; in [7], 107%; in experiment [10] it was 100%.

Take `COC1C(=O)CCC2(CO2)C1(O)C1(C)OC1CCC(C)C` (stereo unspecified): the growth in experiment [1] is 32.2%; in experiment [2] it was 77.4%; in experiment [4], 87.2%; in experiment [8] it was 89.7%; in experiment [5] it was 101%; in experiment [6] it was -5.17% (active). Further, the growth in experiment [9] was 95.1%; in experiment [7], 90.5%; in experiment [10] it was 86.8%.

Turning to `CC(C)N1CC(=O)N2CSCC2C1=O` (stereo unspecified), the growth in [1] was 114%; in experiment [2] it was 109%; in experiment [3], 106%; in [8], 123%; in [5], 116%; in experiment [6], 111%. Further, the results for the growth in experiment [9], in experiment [7] and in [10] were 104%, 98.7% and 109%, respectively.

For the compound `CC1CC(C)S(=O)(=O)C1` (stereo unspecified), the growth in experiment [1] is 97.9%; in [2] it was 109%; in experiment [3], 92%; in [4], 108%; in experiment [5] it was 120%; in [7], 125%. Moreover, the growth in experiment [10] is 111%.

In the case of `CSCC[C@@H]1C(=O)N(C)[C@H](C(C)(C)C)N1C(=O)c1ccccc1`, the growth in experiment [1] was 124%; in experiment [2] it was 117%; in [3], 100%; in [8] it was 105%; in experiment [5] it was 113%; in experiment [6] it was 100%. For the same compound, the growth in experiment [9] was 103%; in experiment [7], 111%; in experiment [10], 104%.

As to `O=C(CCl)Nc1ccccc1SCc1cc(Cl)cc2c1OCOC2`, the growth in experiment [1] is 31.9%; in experiment [3], 75.4%; in experiment [4], 101%; in [8], 47.7%; in experiment [5], 80.8%; in [6] it was -43% (active). Further, the growth in [9] was 26.1%; in experiment [7], 102%; in experiment [10], 101%.

Regarding `C1Cc2onc(-c3noc4c3CCC4)c2C1`, the growth in [1] was 99.1%; in [3], 110%; in experiment [4] it was 103%; in experiment [8], 105%; in experiment [5], 106%; in experiment [6], 114%. In addition, the growth was 115% in [9], 114% in experiment [7] and 115% in [10].

For the compound `CCOC(=O)c1ccc(NC(C)=O)o1`, the growth in experiment [1] is 79.3%; in experiment [2] it was 103%; in [3], 91.3%; in experiment [8], 107%; in experiment [5], 92.1%; in [6], 108%. The growth in experiment [9] was 113%; in [7] it was 89.6%; in [10], 97.5%.

`CCOC(=O)c1ccc(Nc2sc(C(=O)c3ccc(Br)cc3)c(N)c2C#N)cc1`: the growth is 18.6% in experiment [1]; 29.6% in experiment [3]; 46.8% in [4]; 70.5% in experiment [8]; 11.7% in [5]; 31.3% in experiment [6]. The growth in experiment [9] is -6.38% (active); in experiment [7], 20.8%; in experiment [10], 22%.

On to `CC(C)(C)[Si](C)(C)OCC1OC(n2cnc3c(N)ncnc32)CC1OS(C)(=O)=O` (stereo unspecified), for which the growth in [1] was 107%; in experiment [2] it was 103%; in experiment [3], 98.6%; in [8] it was 108%; in experiment [5] it was 101%; in experiment [9], 104%. In addition, the figures for the growth in experiment [7] and in experiment [10] were 89.8% and 103%, respectively.

Regarding `NNC(=O)CCCCl`, the growth in [1] was 114%; in experiment [2], 114%; in [3], 104%; in [8], 106%; in experiment [5], 123%; in experiment [6] it was 106%. Moreover, the growth in experiment [9] was 104%; in experiment [7], 112%; in experiment [10] it was 106%.

In the case of `COC1OC(CO)C(OC)C(O)C1O` (stereo unspecified), the growth in experiment [1] is 93.8%; in [2], 101%; in [3], 105%; in [8], 98.5%; in experiment [5], 105%; in experiment [6], 102%. Further, the growth in [9] was 112%; in [7], 112%; in experiment [10], 93.5%.

`COc1cc(C(=O)NC(=S)NCc2ccncc2)cc(OC)c1OC`: the growth in experiment [1] was 74.2%; in experiment [2], 97.2%; in [3] it was 103%; in experiment [4], 107%; in experiment [6] it was 107%; in [7], 106%. Moreover, the growth in experiment [10] is 98.2%.

Consider `CCCCNc1ccc(-c2ccc(NCCCC)cc2)cc1`, for which the growth is 44.1% in experiment [1]; 82.1% in experiment [3]; 90.3% in experiment [4]; 63.5% in experiment [8]; 94.5% in experiment [5]; 78% in experiment [6]. Moreover, the growth in experiment [9] was 67.8%; in experiment [7] it was 84.2%.

As for `C=C(C)[C@@H]1CC[C@]2(CO)CC[C@]3(C)[C@H](CC[C@@H]4[C@@]5(C)CC[C@H](O)C(C)(C)[C@@H]5CC[C@]43C)[C@@H]12`, the growth in [1] is 42.6%; in experiment [2], 41.2%; in experiment [4] it was -21.9% (active); in experiment [8], 33.7%; in [5] it was 41.3%; in experiment [6] it was 35.9%. Further, the growth in experiment [9] is 64.5%; in [10], -43.6% (active).

As for `CCOC(=N)CC(=O)Nc1cccc(C)c1Cl`, the growth was 105% in experiment [1]; 107% in experiment [2]; 99.4% in [3]; 106% in [8]; 97.7% in experiment [5]; 104% in experiment [9]. Besides, the growth in experiment [7] was 105%; in experiment [10], 97.7%.

Turning to `C=COC(=O)C(C)(C)C`, the growth in experiment [1] is 91.2%; in [3] it was 107%; in experiment [4] it was 106%; in [8] it was 108%; in [5] it was 107%; in [6] it was 96.7%. Also, the growth in [9] is 107%; in [7], 101%; in [10], 101%.

For `c1ccc(-c2ccc3ccccc3c2)cc1`, the growth is 80.7% in experiment [1]; 97.1% in [3]; 99.6% in [4]; 108% in experiment [8]; 90.5% in [5]; 85.3% in experiment [6]. The growth is 103% in experiment [9], 84.5% in [7] and 105% in [10].

For `NCC(O)C(O)C(O)C(O)CO` (stereo unspecified), the growth in experiment [1] was 96.6%; in experiment [3], 100%; in experiment [4] it was 107%; in [8], 103%; in experiment [5], 86.1%; in [6] it was 101%. Moreover, the growth was 101% in experiment [9], 97.1% in experiment [7] and 102% in experiment [10].
